# Assay results: article PMC7819943, “Rice protein-binding microarrays: a tool to detect cis-acting elements near promoter regions in rice”
# Whole data set: some 68,000 sequences, median “fluorescence intensity (a.u.)” near 9,100, cut for the highest 2% near 16,000. The sample holds the highest values, similar sequences and a random draw of the others, so the mix is not that of the screen.
# Biological target: OsWRKY34 (Oryza sativa, UniProt Q0JBA9 1-250)
# Assay: protein-binding microarray (RPBM); PBS, 2% BSA, 51.3 ng/ul salmon testes DNA, 50 uM zinc acetate, 200 nM TF, 25 C, 1 h; high values mean tight binding
# Settings: protein: recombinant; tags: N-terminal polyhistidine and DsRed monomer fusion (pET32a); label: CyDye5-dUTP incorporated in the synthesized complementary strand; 3' TTTTT single-stranded linker to array surface; dsDNA, one strand shown
# Outline: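 Binding signal is defined as the fluorescence intensity of each feature in arbitrary units, read on an Axon 4000B scanner. Transcription factors with N-terminal polyhistidine and DsRed fusions came from E. coli BL21-CodonPlus and were purified on Ni–NTA. They were incubated at 200 nM for 1 h at 25 °C on a custom Agilent array that had been made double-stranded with Cy5-dUTP, with 50 µM zinc acetate present, and the array was washed.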
# OsWRKY34, sequence (Q0JBA9 entry or part of it): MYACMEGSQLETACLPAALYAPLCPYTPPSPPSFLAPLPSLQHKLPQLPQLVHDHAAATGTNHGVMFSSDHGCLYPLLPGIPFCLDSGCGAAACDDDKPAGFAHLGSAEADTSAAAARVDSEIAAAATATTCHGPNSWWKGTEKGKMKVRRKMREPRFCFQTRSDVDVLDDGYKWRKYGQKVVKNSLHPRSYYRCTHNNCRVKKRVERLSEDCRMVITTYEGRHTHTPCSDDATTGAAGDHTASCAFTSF
row,Sequence,binding signal
1,GTGTCGGCGGAGGGGCGCGCGGCGGGGTCGGCGGAGGCGCCGGAGTCACCTAGTGCAG,8590 fluorescence intensity (a.u.)
2,CGCTCCTCGCGGCCGCCGCCGCCGCCTCCCTCCTCGCCTTCGGAGTCACCTAGTGCAG,8660 fluorescence intensity (a.u.)
3,AACCAAACAACCGTTGTCTTGGCACAGCTGTCGCAACCTGCGGAGTCACCTAGTGCAG,8200 fluorescence intensity (a.u.)
4,TGTGGCGGGGAGGGAGGGAGGGAGAAGGGGCGGCGTGTTGCGGAGTCACCTAGTGCAG,16600 fluorescence intensity (a.u.)
5,GCACCAACCATCTCACCCGTCCGACGTGGCAGCAGCAACCCGGAGTCACCTAGTGCAG,8770 fluorescence intensity (a.u.)
6,GCTCCAGATCTGTGGGTGTCTTTGGGTGAGTGGGCAAATACGGAGTCACCTAGTGCAG,11200 fluorescence intensity (a.u.)
7,ATACTAGTCCATTCGAGTTGAAACGTTCAGTGAACAGCTACGGAGTCACCTAGTGCAG,8030 fluorescence intensity (a.u.)
8,AGCACATAGCTAGTTAGCCACATATTATTTGATCACTAAACGGAGTCACCTAGTGCAG,8980 fluorescence intensity (a.u.)
9,GTTGCTGTTTTTGATGGTCGTTGAGACAGATAGTTTGGTACGGAGTCACCTAGTGCAG,8360 fluorescence intensity (a.u.)
10,CTGCTGTGTTGCACATTTTTCTGCTCTGTATACCTATAATCGGAGTCACCTAGTGCAG,12200 fluorescence intensity (a.u.)
11,TGGCTGCCGGACTTGGGAGGGACACTGGGTTGGTTGTGGGCGGAGTCACCTAGTGCAG,9440 fluorescence intensity (a.u.)
12,GGTGAGTTCTTGATTTGGGCGTGGAGCTTTTTTTCTTGGTCGGAGTCACCTAGTGCAG,8170 fluorescence intensity (a.u.)
13,TAGTTGTTGTTGTTGTTATTTGTTAATTGGGCCTTGTTCACGGAGTCACCTAGTGCAG,12300 fluorescence intensity (a.u.)
14,GATAGGGTTAGGGATGGATAGGGTTTCCTTGAGGGTAGTTCGGAGTCACCTAGTGCAG,16400 fluorescence intensity (a.u.)
15,ATCCTCACGTAATATACACCTTCGTACCATAATATAATAACGGAGTCACCTAGTGCAG,8250 fluorescence intensity (a.u.)
16,TTTACATCTAATATTTTTTATTTGGGGTTCAGCGGGCATTCGGAGTCACCTAGTGCAG,11100 fluorescence intensity (a.u.)
17,GGGGCGATTTTTTTTTTTTTTTAGAATTGCGAGATAGGGGCGGAGTCACCTAGTGCAG,10700 fluorescence intensity (a.u.)
18,TTGATTTTTTTAGCACATGTTTGACCGTTCGTCTTATTAACGGAGTCACCTAGTGCAG,13200 fluorescence intensity (a.u.)
19,TTGACATCCTACGTTTGTGTTCCTCGTCACTCCACTATCGCGGAGTCACCTAGTGCAG,8040 fluorescence intensity (a.u.)
20,AACCTTTTCTTTCTTTCTTCACTTTGGTTGCGTTGCGTCTCGGAGTCACCTAGTGCAG,24200 fluorescence intensity (a.u.)
21,ATTTTTTCCTCTAATTAAGTCATATCACATCAATTGTTTTCGGAGTCACCTAGTGCAG,10200 fluorescence intensity (a.u.)
22,GCGGCCAGGCCACCTCCAGCTCTTTTCACTCCTGGCTAACCGGAGTCACCTAGTGCAG,9500 fluorescence intensity (a.u.)

row,Sequence,binding signal
1,CACCCACCAAGTACTCTTTTTACTTTTACCACAGCGCATACGGAGTCACCTAGTGCAG,9050 fluorescence intensity (a.u.)
2,GTTACCCCGATTAGTTAGTTTATGTTGTACATGCTGTTGACGGAGTCACCTAGTGCAG,11000 fluorescence intensity (a.u.)
3,AACTATTTTCATCCCTCGAGGACATATCTCCTCGTTGTTTCGGAGTCACCTAGTGCAG,11100 fluorescence intensity (a.u.)
4,TCTCTCTTTTTTTAAGCACCTTTTCTGCCTTTTTTCTTTTCGGAGTCACCTAGTGCAG,12200 fluorescence intensity (a.u.)
5,TGGGGTTTTCTTTTTTGGGTTGGGTTGATCTTTTGGGTGGCGGAGTCACCTAGTGCAG,36600 fluorescence intensity (a.u.)
6,AGGGGAGGCGTCGCTTGGTCGCCATCTTCGTCGTTTGCTTCGGAGTCACCTAGTGCAG,9720 fluorescence intensity (a.u.)
7,CCGCCATCGCTACCCTCGGTCGTCGCTTGCCCCGACGACCCGGAGTCACCTAGTGCAG,8180 fluorescence intensity (a.u.)
8,ATTCCTCCGCCACAACACCACGCTGACCACAGTCCACCGTCGGAGTCACCTAGTGCAG,8360 fluorescence intensity (a.u.)
9,GACTTTAGTCAAAGTCATGTTGTTTCAAGTTTGACTAATTCGGAGTCACCTAGTGCAG,18800 fluorescence intensity (a.u.)
10,CTCTCTAACTGCAGATTTCCCTCCCCTTTCAACGCGCGCGCGGAGTCACCTAGTGCAG,8110 fluorescence intensity (a.u.)
11,GCCTATTCTTTTCGCCACCGCTATCGCCACACATCACGGACGGAGTCACCTAGTGCAG,17500 fluorescence intensity (a.u.)
12,GGGGTGGGGTTGGCGGCGACGCGGGCGAGGCCGAGGAGGACGGAGTCACCTAGTGCAG,13400 fluorescence intensity (a.u.)
13,ACTCACGCTTTAACACCAGGAATCTTATCTCTATCTCATCCGGAGTCACCTAGTGCAG,8460 fluorescence intensity (a.u.)
14,TGTGATAGGCTTCAATGTTTAATCTCACCATCGATTGTTACGGAGTCACCTAGTGCAG,9500 fluorescence intensity (a.u.)
15,TTGGGAGGGTTTTTCACGTTAAATCTCGTGTCTTCTGTAACGGAGTCACCTAGTGCAG,29500 fluorescence intensity (a.u.)
16,CCCACACTTCTCCCGTTCTCCTGGAGGAAGACGACACCCACGGAGTCACCTAGTGCAG,8150 fluorescence intensity (a.u.)
17,TTAATTACTTCCTTTTCTTTTCTTTTCTTTTCCTTTTTTTCGGAGTCACCTAGTGCAG,8110 fluorescence intensity (a.u.)
18,CAGCAGCAGTGGTGGTGGTGGTTTTGGTAGTGGCTGGGAGCGGAGTCACCTAGTGCAG,9780 fluorescence intensity (a.u.)
19,CTCCGTTTTTTAATAGATGACACCGTTGACTTTTTCTCACCGGAGTCACCTAGTGCAG,30600 fluorescence intensity (a.u.)
20,GAAGGAGAAGGAGAGGGGAGGGGCTGACGGGTGGGGTCCACGGAGTCACCTAGTGCAG,14000 fluorescence intensity (a.u.)
21,CCCGCGGCGGCGGGGTGGAGGCGACGGCGGTGGTGGTGGGCGGAGTCACCTAGTGCAG,8590 fluorescence intensity (a.u.)
22,GTTTCCTTCGTTTCAGATTACTCATTATTTTAGCTTTTTTCGGAGTCACCTAGTGCAG,13800 fluorescence intensity (a.u.)
